The nature of experiment [1]: rapamycin-like changes in RPL19A-GFP expression – cell-based, S. cerevisiae, multiplex flow cytometry, primary screen (AID 1862; in the data active means percent of DMSO control GFP below about 86%;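 further: lower values mimic rapamycin by blocking the RPL19A rise seen in DMSO cells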). The following applies: S. cerevisiae RPL19A-GFP strain, flow cytometry fluorescence, 3 h; at 10 µM; stronger effect = lower value. (In general: Flow cytometry measures light scatter and fluorescence of single cells or particles in a stream.)
A short description of experiment [2]: TOR pathway GLN3 branch reporter MEP2-GFP changes – S. cerevisiae, multiplex flow cytometry, primary screen (AID 1867;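 active means GFP response, as percent of the DMSO control, above the screen-wide mean plus 3 SD, about 139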;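 further: median GFP channel fluorescence of barcode-gated MEP2-GFP cells measured by flow cytometry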). The following applies: S. cerevisiae MEP2-GFP strain, 3 h, at 10 µM, stronger effect = higher value.
Experiment [3] can be described thus: TOR pathway RTG branch CIT2 reporter changes – S. cerevisiae, GFP fusion, multiplex flow cytometry, primary screen (AID 1870;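 active means percent response above a set limit, the screen-wide mean plus 3 SD, cut at about 130% in these data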;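 further: barcoded CIT2-GFP strain pooled with four other GFP strains with rapamycin as positive control; median GFP fluorescence per well over plate mean of DMSO wells so 100% = DMSO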). The following applies: S. cerevisiae CIT2-GFP expression, 3 h, at 10 µM, stronger effect = higher value.
Experiment [4] is described as follows: TOR pathway LAP4-GFP level changes – S. cerevisiae, multiplex flow cytometry, primary screen (AID 1873;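 active means GFP signal, as percent of the solvent control, above the screen mean plus 3 SD, about 149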). As to conditions: S. cerevisiae LAP4-GFP expression, 3 h, at 10 µM, stronger effect = higher value.
Experiment [5] is described as follows: yeast AGP1-GFP level changes, GLN3 branch – cell-based, multiplex flow cytometry, S. cerevisiae, primary screen (AID 1887;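 active means GFP signal above the screen-wide mean plus 3 SD, that is over about 124.5% of the solvent control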;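 further: AGP1-GFP fusion strain of S. cerevisiae within a five-strain barcoded multiplex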). The following applies: 3 h, at 10 µM, stronger effect = higher value.
Experiment [6] in a line: reduced mouse 2C T cell binding to pMHC/ICAM-1 vesicles – MLPCN validation set, flow cytometry, LFA-1/ICAM-1 modulator project, pilot screen (AID 2523;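 active means response below a set limit, under 55% cells CD8-positive and vesicle-bound, and CD8 cells' 90th-percentile brightness under 279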;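 on vesicle binding response: mean PE anti-B7-1 fluorescence of CD8+ cells relative to row control; 100% = QL9-loaded vesicles with DMSO vehicle in the same plate row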). The following applies: 2C mouse CD8+ T cells, at 7 µM, stronger effect = lower value; double positive events: measured here: CD8+/vesicle+ event percentage.
The target of experiment [7] is Integrin beta-1 (Homo sapiens) + Integrin alpha-4 (Homo sapiens) (UniProt P13612+P05556). The experiment in a line: alpha4beta1 integrin LIBS antibody binding reduction – U937 cells, HUTS-21 mAb, flow cytometry, validation set, VLA-4 allosteric modulator project, pilot screen (AID 2674;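 active means inhibition above 50%, about 3 SD of the validation set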;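 further: antibody binding induced by the VLA-4 ligand LDV present at three times its Kd; 0% = LDV ligand with antibody and no compound and 100% = antibody without LDV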). As to conditions: HUTS-21 LIBS mAb binding, at 6.7 µM, stronger effect = higher value.
Experiment [8] can be described thus: calorie-restriction mimetic ROS inhibitors, yeast – validation compound set, pilot screen (AID 2706;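 active means superoxide response below 65% of plate, a cut near 3 SD across the whole screen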;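 further: yeast exposed to compound for one week at 30 degrees C before staining; 100% = mean of all compound wells on the same plate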). The following applies: S. cerevisiae aging, superoxide DHE fluorescence; at 10 µM; stronger effect = lower value.
Experiment [9] has as its target Beta-adrenergic receptor kinase 1 (Homo sapiens) (UniProt P25098). The experiment is described as follows: GRK2 binders displacing RNA aptamer, biochemical, validation, human GRK2, bead flow cytometry (AID 488806;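 active means aptamer binding inhibition above 30%, about 3 SD of noise from non-fluorescent compounds; inactive means inhibition at or below 30%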). The following applies: bead-bound GRK2, FAM-aptamer displacement, at 10 µM, stronger effect = higher value.
The target of experiment [10] is Beta-2 adrenergic receptor (Homo sapiens) (UniProt P07550). The experiment in a line: agonist-induced loss of surface beta2AR – cell-based, FAP fluorogen, flow cytometry, validation set, pilot screen (AID 504459;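 active means percent response above 42, roughly 3 SD of non-fluorescent test compounds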;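 further: agonist-driven loss of surface beta2AR via internalization measured by FAP dye flow cytometry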). The following applies: Am2.2-beta2AR cells, at 10 µM, stronger effect = higher value.
The target in experiment [11] is AP-2 complex subunit beta (Homo sapiens) (UniProt P63010). The experiment is described as follows: beta-arrestin/AP2 interaction blockers – biochemical, validation set, GST-AP2 beads, flow cytometry, pilot screen (AID 504541;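 active means inhibition above 54%, about 3 SD of non-fluorescent compounds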;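 further: AP2 carries R879A mutation and is captured from E. coli lysate; bead-bound FITC arrestin peptide fluorescence measuring arrestin peptide binding to AP2; 0% = DMSO wells and 100% = excess unlabeled arrestin peptide control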). The following applies: FITC arrestin peptide, at 10 µM, stronger effect = higher value.
The nature of experiment [12]: cytosolic pH regulators acting via V-ATPase – S. cerevisiae, pHLuorin, HTS validation (AID 504600; in the data active means response above about 15%;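 further: plate controls were DMSO for no effect and reference compound for full effect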). As to conditions: V-ATPase proton transport, at 10 µM, stronger effect = higher value.
Experiment [13] deals with anti-desmoglein-3 scFv antibody binding to human DSG3. The experiment is described as follows: blockers of pathogenic pemphigus antibody–desmoglein-3 binding – biochemical, validation compound set, bead-based, flow cytometry, pilot screen (AID 588368;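 active means binding below the plate cutoff, the plate median minus 3 SD, with a reading above zero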;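 further: signal is the median channel fluorescence of bead-bound GFP antibody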). As to conditions: Protein G beads, DSG3-Fc, scFv-GFP binding, at 10 µM, stronger effect = lower value.
The test system of experiment [14] is Botulinum neurotoxin type F light chain protease (Clostridium botulinum). The experiment is described as follows: Clostridium botulinum type F light chain protease inhibitors, microsphere substrate cleavage, validation (AID 588459). As to conditions: multiplex microsphere protease substrate cleavage assay, flow cytometry; at 10 µM; stronger effect = higher value.
Experiment [15] concerns the target Botulinum neurotoxin type A (Clostridium botulinum) (UniProt P0DPI0). The experiment is described as follows: BoNT/A light chain protease inhibitors, biochemical, multiplex microsphere flow cytometry, validation set (AID 588460). As to conditions: at 10 µM, stronger effect = higher value.
Experiment [16] has as its target Lethal factor (Bacillus anthracis) (UniProt P15917). The experiment is described as follows: Bacillus anthracis lethal factor inhibition, microsphere flow cytometry protease assay, validation at 10 µM (AID 588461). The following applies: multiplex microsphere protease cleavage assay, stronger effect = higher value.
Experiment [17] can be described thus: Nile Red efflux blockade in pump-expressing yeast – validation compound set, multiplex, phenotypic, pilot screen (AID 588506;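 active means efflux inhibition above 0.42, the validation set average plus 4 SD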;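 further: Nile Red retained in cells so higher fluorescence means more efflux inhibition; 0 = negative control wells and 1 = enniatin B 25 µM full block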). As to conditions: S. cerevisiae pump-expressing triplex, Nile Red efflux flow cytometry; at 10 µM; stronger effect = higher value.
The target in experiment [18] is ATP-binding cassette sub-family B member 6 (Homo sapiens) (UniProt Q9NP58). The experiment in a line: blockers of ABCB6-driven porphyrin uptake – K562-ABCB6 cells, flow cytometry, validation set, pilot screen (AID 588550;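 active means inhibition above the screen-wide mean plus 3 SD, about 51%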;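 further: 0% = DMSO wells and 100% = benzethonium chloride 70 µM positive control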). The following applies: K562-ABCB6 porphyrin accumulation, 1 h, at 10 µM, stronger effect = higher value.
Experiment [19] is described as follows: AML differentiation inducers, ER-HoxA9 marrow cells – cell-based, GFP/MAC1 double positive, flow cytometry, validation set, primary screen (AID 588685;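 active means differentiation response of at least 50%, scaled between solvent and reference control, from cells with both markers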;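 further: compound exposure lasts four days before antibody staining and flow analysis; 0% = DMSO wells and 100% = 5 µM fulvestrant positive control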). The following applies: stronger effect = higher value.

This is an account of results in PubChem BioAssay.

Records with an inconclusive call do not appear. The source made the active and inactive calls. Unless noted, how the calls were made is not given here.

Chain of Beta-adrenergic receptor kinase 1 (Homo sapiens) (P25098 whole entry, looked up): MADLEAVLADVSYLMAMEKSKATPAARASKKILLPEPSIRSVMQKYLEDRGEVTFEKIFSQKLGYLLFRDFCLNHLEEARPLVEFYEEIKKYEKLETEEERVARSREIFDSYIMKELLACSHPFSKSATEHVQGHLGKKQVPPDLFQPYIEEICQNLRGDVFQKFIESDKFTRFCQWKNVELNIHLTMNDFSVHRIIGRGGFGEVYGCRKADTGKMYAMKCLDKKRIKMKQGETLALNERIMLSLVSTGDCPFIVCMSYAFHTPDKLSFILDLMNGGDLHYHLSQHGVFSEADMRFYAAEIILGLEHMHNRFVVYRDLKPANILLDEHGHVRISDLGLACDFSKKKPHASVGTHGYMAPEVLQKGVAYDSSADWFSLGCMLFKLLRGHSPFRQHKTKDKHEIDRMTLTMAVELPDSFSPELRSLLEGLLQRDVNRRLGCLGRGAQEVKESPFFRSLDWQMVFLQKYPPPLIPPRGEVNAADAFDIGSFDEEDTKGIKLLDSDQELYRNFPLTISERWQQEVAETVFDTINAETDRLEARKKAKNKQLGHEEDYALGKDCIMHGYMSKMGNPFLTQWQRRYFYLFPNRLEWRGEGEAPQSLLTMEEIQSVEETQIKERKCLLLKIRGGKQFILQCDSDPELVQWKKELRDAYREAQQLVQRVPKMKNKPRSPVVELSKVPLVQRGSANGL
Chain of Botulinum neurotoxin type A (Clostridium botulinum) (P0DPI0 whole entry, looked up): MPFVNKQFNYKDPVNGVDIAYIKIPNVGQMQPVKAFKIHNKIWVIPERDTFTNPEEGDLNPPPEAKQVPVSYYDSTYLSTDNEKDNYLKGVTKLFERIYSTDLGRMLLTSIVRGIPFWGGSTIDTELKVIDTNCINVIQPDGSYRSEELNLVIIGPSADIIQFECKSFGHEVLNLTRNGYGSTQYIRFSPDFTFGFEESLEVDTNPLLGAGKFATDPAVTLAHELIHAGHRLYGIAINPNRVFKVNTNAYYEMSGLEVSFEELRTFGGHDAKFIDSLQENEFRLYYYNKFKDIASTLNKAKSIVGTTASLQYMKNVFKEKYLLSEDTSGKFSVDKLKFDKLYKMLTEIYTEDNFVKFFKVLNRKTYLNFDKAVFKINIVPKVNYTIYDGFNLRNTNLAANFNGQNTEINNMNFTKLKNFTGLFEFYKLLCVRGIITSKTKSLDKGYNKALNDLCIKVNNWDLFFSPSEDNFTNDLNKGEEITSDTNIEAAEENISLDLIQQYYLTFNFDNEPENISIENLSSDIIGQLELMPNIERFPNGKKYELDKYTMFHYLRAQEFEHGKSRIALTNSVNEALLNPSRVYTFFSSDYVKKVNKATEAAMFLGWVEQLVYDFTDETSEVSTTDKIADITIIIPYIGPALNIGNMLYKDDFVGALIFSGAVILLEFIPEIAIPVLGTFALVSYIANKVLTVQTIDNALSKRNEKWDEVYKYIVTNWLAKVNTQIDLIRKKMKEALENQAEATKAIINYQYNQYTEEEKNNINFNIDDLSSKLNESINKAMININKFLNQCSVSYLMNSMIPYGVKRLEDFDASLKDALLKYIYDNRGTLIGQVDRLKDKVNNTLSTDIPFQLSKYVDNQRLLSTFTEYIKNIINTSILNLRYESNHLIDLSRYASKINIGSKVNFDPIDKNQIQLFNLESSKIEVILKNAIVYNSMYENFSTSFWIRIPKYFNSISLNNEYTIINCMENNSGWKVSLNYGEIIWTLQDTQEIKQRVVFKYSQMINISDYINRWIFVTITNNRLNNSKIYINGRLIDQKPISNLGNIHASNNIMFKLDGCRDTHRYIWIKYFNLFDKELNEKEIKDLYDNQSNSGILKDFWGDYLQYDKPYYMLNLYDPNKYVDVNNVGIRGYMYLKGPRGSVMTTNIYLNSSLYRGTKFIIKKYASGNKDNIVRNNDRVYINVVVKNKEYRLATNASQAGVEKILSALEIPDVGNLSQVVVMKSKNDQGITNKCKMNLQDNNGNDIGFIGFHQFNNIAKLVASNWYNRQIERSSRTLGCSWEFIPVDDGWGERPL
Chain of Beta-2 adrenergic receptor (Homo sapiens) (P07550 whole entry, looked up): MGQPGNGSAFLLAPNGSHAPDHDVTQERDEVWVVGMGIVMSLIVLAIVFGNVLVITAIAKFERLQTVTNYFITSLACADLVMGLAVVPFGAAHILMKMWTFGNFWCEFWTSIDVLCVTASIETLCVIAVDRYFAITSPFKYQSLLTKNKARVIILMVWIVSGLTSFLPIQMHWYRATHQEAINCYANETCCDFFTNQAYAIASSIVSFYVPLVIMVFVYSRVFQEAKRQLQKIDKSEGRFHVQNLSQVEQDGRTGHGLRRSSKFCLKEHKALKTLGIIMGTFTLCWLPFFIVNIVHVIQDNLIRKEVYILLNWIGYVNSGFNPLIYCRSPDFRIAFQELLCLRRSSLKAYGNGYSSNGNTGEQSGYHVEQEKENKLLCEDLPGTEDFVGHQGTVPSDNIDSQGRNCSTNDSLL
Chain of Lethal factor (Bacillus anthracis) (P15917 whole entry, looked up): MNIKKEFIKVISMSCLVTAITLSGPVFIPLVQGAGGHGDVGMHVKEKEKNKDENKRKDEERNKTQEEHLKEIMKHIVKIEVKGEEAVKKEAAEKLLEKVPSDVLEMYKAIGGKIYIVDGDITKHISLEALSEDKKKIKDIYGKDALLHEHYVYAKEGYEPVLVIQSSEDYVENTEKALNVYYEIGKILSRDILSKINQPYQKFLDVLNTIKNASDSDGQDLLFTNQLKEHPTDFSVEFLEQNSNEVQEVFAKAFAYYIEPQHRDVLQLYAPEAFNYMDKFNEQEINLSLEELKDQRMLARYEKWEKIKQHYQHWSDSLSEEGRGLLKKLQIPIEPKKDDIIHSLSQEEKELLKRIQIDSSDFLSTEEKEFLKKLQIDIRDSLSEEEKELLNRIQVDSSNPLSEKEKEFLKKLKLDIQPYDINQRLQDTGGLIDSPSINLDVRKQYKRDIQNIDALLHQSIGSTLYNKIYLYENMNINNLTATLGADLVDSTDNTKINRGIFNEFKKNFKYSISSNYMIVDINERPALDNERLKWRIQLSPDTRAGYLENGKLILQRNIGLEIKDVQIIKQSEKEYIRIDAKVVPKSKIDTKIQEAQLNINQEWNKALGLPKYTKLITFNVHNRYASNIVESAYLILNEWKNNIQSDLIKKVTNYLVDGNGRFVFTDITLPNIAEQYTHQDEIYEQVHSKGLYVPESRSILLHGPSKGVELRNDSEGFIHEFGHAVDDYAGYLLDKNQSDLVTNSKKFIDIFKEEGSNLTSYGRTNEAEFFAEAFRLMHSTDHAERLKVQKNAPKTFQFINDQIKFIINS
Chain of Integrin beta-1 (Homo sapiens) + Integrin alpha-4 (Homo sapiens) (P05556 whole entry, looked up): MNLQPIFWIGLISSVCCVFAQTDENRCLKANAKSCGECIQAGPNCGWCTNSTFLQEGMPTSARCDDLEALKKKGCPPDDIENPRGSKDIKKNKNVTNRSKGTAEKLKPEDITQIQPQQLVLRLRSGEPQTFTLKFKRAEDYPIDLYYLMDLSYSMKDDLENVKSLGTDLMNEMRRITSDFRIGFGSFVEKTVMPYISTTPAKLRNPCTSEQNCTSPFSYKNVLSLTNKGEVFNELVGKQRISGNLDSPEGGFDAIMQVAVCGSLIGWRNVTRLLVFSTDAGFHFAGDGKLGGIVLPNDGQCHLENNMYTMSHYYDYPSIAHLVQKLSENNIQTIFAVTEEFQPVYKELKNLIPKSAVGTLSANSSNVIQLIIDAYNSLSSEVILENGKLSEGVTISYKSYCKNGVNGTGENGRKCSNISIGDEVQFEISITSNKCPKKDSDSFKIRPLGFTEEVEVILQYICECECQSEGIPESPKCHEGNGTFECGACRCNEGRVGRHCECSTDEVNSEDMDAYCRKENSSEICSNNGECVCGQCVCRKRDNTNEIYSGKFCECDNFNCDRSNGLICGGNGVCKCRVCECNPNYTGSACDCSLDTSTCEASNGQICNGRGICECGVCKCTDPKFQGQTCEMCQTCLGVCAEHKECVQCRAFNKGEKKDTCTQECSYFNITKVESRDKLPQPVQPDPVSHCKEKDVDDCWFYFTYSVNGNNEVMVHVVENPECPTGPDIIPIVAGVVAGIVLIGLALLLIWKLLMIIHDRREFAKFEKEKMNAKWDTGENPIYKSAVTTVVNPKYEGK
Chain of Integrin beta-1 (Homo sapiens) + Integrin alpha-4 (Homo sapiens) (P13612 whole entry, looked up): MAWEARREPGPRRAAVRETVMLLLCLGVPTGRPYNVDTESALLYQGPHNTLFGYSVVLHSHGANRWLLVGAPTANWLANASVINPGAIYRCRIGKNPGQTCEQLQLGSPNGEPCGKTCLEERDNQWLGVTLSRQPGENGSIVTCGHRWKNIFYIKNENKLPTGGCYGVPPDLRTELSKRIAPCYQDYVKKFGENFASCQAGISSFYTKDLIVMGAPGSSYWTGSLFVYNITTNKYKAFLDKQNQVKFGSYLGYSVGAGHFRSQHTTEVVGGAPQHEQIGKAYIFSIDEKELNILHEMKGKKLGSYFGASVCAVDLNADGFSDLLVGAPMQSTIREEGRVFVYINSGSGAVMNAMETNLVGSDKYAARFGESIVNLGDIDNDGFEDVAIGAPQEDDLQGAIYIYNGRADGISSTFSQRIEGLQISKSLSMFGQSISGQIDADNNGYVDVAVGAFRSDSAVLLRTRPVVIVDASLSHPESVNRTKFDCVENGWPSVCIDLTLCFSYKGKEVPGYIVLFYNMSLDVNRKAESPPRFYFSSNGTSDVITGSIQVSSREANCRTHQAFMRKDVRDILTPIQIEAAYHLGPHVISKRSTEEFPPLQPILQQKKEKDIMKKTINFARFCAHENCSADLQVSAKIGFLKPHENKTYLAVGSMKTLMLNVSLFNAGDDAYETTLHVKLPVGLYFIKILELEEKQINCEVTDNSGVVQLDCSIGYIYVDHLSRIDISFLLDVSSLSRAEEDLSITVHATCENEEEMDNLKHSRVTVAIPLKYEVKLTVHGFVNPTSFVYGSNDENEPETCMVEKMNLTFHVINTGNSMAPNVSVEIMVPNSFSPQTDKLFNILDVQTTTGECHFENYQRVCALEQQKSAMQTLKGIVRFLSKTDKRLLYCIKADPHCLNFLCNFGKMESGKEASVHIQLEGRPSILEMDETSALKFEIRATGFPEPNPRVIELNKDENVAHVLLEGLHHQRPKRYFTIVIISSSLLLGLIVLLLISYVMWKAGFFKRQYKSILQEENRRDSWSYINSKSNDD

The term inhibition denotes the change of the read-out against control, counted positive when it falls. As to `O=S(=O)(c1ccc(F)cc1)N1CCCCC1c1cccnc1` (stereo not given), the percent of DMSO control GFP in experiment [1] is 99% (inactive). Further, the GFP response vs DMSO in [2] is 102% (inactive); in experiment [4] it was 112% (inactive). In experiment [3], the percent response of DMSO control is 98.3% (inactive). In experiment [5], the GFP response, % of DMSO was 113% (inactive). For the same compound, the double positive events in experiment [6] was found to be 62%. In experiment [6], the vesicle binding response was 202% (inactive). Besides, the inhibition in experiment [7] was -2.82% (inactive); in experiment [11] it was -4.49% (inactive); in experiment [14], 0.1% (inactive); in experiment [15], 0.8% (inactive); in experiment [16] it was 3.2% (inactive); in experiment [18] it was 3% (inactive). Moreover, in experiment [8], the superoxide response (% of plate) is 99.7% (inactive). Also, in experiment [9], the aptamer binding inhibition was -2% (inactive). The response is -9.47% (inactive) in experiment [10] and 2.55% (inactive) in experiment [12]. In addition, the binding (% of control) in experiment [13] was 105% (inactive). The efflux inhibition (fraction of control) in experiment [17] was 0.08 (inactive). Moreover, the differentiation response in [19] is -11.9% (inactive).
`C[C@H]1OC[C@@H](C[N+](C)(C)C)O1`: the percent of DMSO control GFP in experiment [1] is 100% (inactive). Further, the values for the GFP response vs DMSO in experiment [2] and in experiment [4] were 98.7% (inactive) and 92.6% (inactive), respectively. Besides, in experiment [3], the percent response of DMSO control was 101% (inactive). Besides, the GFP response, % of DMSO in experiment [5] was 96.2% (inactive). The same compound returned a double positive events in [6] of 62.3%. For the same compound, in [6], the vesicle binding response was 144% (inactive). The inhibition in experiment [7] is -6.45% (inactive); in experiment [11] it was 5.6% (inactive); in experiment [14], 0.4% (inactive); in experiment [15], 0.4% (inactive); in experiment [16], 4.6% (inactive); in experiment [18], -2% (inactive). In experiment [8], the superoxide response (% of plate) is 95.3% (inactive). In experiment [9], the aptamer binding inhibition was 3% (inactive). Further, the response is 2.48% (inactive) in experiment [10] and 4.51% (inactive) in experiment [12]. In experiment [13], the binding (% of control) was 102% (inactive). Moreover, the efflux inhibition (fraction of control) in [17] was -0.16 (inactive). The differentiation response in [19] is -10.4% (inactive).
Take `O=C1CCCC2=C1C(c1cccnc1)Nc1ccccc1N2` (stereo not given): the percent of DMSO control GFP in experiment [1] was 105% (inactive). The figures for the GFP response vs DMSO in experiment [2] and in experiment [4] were 95.1% (inactive) and 89.4% (inactive), respectively. Also, the percent response of DMSO control in experiment [3] was 121% (inactive). For the same compound, the GFP response, % of DMSO in experiment [5] was 107% (inactive). Further, the double positive events in experiment [6] is 64.4%. Also, in experiment [6], the vesicle binding response is 211% (inactive). Also, the inhibition in [7] is -5.64% (inactive); in experiment [11] it was -4.18% (inactive); in experiment [14], 0.4% (inactive); in experiment [15], -2.1% (inactive); in experiment [16], -4% (inactive); in [18] it was -9% (inactive). Besides, the superoxide response (% of plate) in experiment [8] was 98% (inactive). In addition, in experiment [9], the aptamer binding inhibition was -2% (inactive). The figures for the response in experiment [10] and in experiment [12] were -5.46% (inactive) and -6.46% (inactive), respectively. Moreover, in experiment [13], the binding (% of control) was 99.8% (inactive). In experiment [17], the efflux inhibition (fraction of control) is -0.07 (inactive). Besides, in [19], the differentiation response was -4.64% (inactive).
